Data: PubChem BioAssay (Tox21)
Records with an inconclusive call do not appear. A call without a number means that no potency is given here. Calls of active or inactive are those of the source. Unless noted, calls come from the whole dose curve; as a rule, active = well fitted curve in the direction sought with a large enough effect in the repeat runs; inconclusive = weak or mixed curves; inactive = no such curve, though single readings can be large; an effect the other way counts as inactive or inconclusive.

Tests used:
[1] = qHTS assay to identify small molecule antagonists of the glucocorticoid receptor (GR) signaling pathway - cell viability counter screen (AID 720693); note: nearly all actives have a fitted effect of over 55% in size
[2] = qHTS assay for identifying genotoxic compounds that show differential cytotoxicity against isogenic chicken DT40 cell lines with known DNA damage response pathways - wild type cell line (AID 743012); note: nearly all actives have a fitted effect of over 60% in size
Outline: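 Wild type DT40, 300 cells/well, ~0.5 h settle at 37 C/5% CO2; compounds in DMSO added by pintool; 40 h at 37 C/5% CO2; CellTiter-Glo, 30 min RT; luminescence.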

[3] = qHTS assay for identifying genotoxic compounds that show differential cytotoxicity against isogenic chicken DT40 cell lines with known DNA damage response pathways - Rev3 mutant cell line (AID 743014); note: nearly all actives have a fitted effect of over 55% in size
[4] = qHTS assay for identifying genotoxic compounds that show differential cytotoxicity against isogenic chicken DT40 cell lines with known DNA damage response pathways - Rad54/Ku70 mutant cell line (AID 743015); note: nearly all actives have a fitted effect of over 60% in size
[5] = qHTS assay to identify small molecule antagonists of the androgen receptor (AR) signaling pathway - cell viability counter screen (AID 743033; note: nearly all actives have a fitted effect of over 45% in size)
[6] = qHTS assay to identify small molecule antagonists of the thyroid receptor (TR) signaling pathway - cell viability counter screen (AID 743064); note: nearly all actives have a fitted effect of over 50% in size
Outline: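 Same-well viability check: GH3.TRE-Luc cells stimulated with 1 nM T3 alongside test compound for 23.5 h, followed by CellTiter-Fluor fluorescence.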

[7] = system: thyroid hormone receptor (rat, GH3 cells); assay: qHTS assay to identify small molecule agonists of the thyroid receptor (TR) signaling pathway (AID 743066; calls by dose curve)
[8] = qHTS assay to identify small molecule antagonists of the estrogen receptor alpha (ER-alpha) signaling pathway - cell viability counter screen (AID 743074; calls by dose curve; note: nearly all actives have a fitted effect of over 45% in size)
[9] = qHTS assay to identify small molecule antagonists of the estrogen receptor alpha (ER-alpha) signaling pathway using the BG1 cell line - cell viability counter screen (AID 743081);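 note: compound given together with 17beta-estradiol as the ER stimulus; series mostly up to about 70 µM; nearly all actives have a fitted effect of over 45% in size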
Aromatase (Homo sapiens) = Aromatase (Homo sapiens) (UniProt P11511); assay: qHTS assay to identify aromatase inhibitors (AID 743083); note: series mostly up to about 70 µM; nearly all actives have a fitted effect of over 55% in size
[10] = qHTS assay to identify small molecule antagonists of the androgen receptor (AR) signaling pathway using the MDA cell line - cell viability counter screen (AID 743041; note: nearly all actives have a fitted effect of over 45% in size)
Outline: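 MDA-kb2 AR-luc human breast carcinoma cells (MMTV-luciferase, AR/GR responsive) were treated with compounds plus R1881 agonist for 16 h at 37 °C. Viability was read as CellTiter-Fluor fluorescence in the same wells as the reporter assay.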

[11] = qHTS assay to identify small molecule antagonists of the thyroid receptor (TR) signaling pathway (AID 743065); note: series mostly up to about 70 µM; nearly all actives have a fitted effect of over 55% in size
Outline: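 GH3.TRE-Luc rat pituitary cells carrying two TR response elements driving luciferase were plated for 4 h, given compound plus 1 nM T3 (final), and incubated 23.5 h at 37 C. ONE-Glo luminescence measured reporter inhibition; CellTiter-Fluor fluorescence tracked cytotoxicity.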

[12] = biological target: Estrogen receptor (Homo sapiens) (UniProt P03372); assay: qHTS assay to identify small molecule antagonists of the estrogen receptor alpha (ER-alpha) signaling pathway (AID 743069; active = well fitted curve in the direction sought with a large enough effect in the signal ratio in the repeat runs, not every such curve was filed as active; the % refers to the signal ratio)
Outline: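 HEK293 cells stably carrying an ER-alpha-UAS-bla beta-lactamase reporter were pre-cultured overnight in 2% charcoal-stripped FBS medium. Test compounds in DMSO were added together with 17beta-estradiol for 18 hr at 37C. Read-out was fluorescence after 2 hr with LiveBLAzer B/G FRET substrate at room temperature.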

[13] = biological target: Estrogen receptor (Homo sapiens) (UniProt P03372); assay: qHTS assay to identify small molecule agonists of the estrogen receptor alpha (ER-alpha) signaling pathway (AID 743075; calls by dose curve)
[14] = qHTS assay to identify small molecule antagonists of the estrogen receptor alpha (ER-alpha) signaling pathway using the BG1 cell line (AID 743080; calls by dose curve;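 note: BG1 cells stimulated with 17beta-estradiol alongside compound; series mostly up to about 70 µM; nearly all actives have a fitted effect of over 25% in size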)
Outline: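 Seeding, 24 h rest, compound transfer from DMSO, 17beta-estradiol addition, 21.5 h incubation, CellTiter-Fluor (30 min, 37 C), then ONE-Glo (30 min, room temperature): this sequence was run on BG1-Luc-4E2 reporter cells.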

[15] = biological target: Estrogen receptor (Homo sapiens) (UniProt P03372); assay: qHTS assay to identify small molecule agonists of the estrogen receptor alpha (ER-alpha) signaling pathway using the BG1 cell line (AID 743079); note: nearly all actives have a fitted effect of over 20% in size; note: potency is the fitted concentration of half-maximal effect
[16] = biological target: Androgen receptor (Homo sapiens) (UniProt P10275); assay: qHTS assay to identify small molecule antagonists of the androgen receptor (AR) signaling pathway (AID 743035; active = well fitted inhibition curve with a large enough effect in the signal ratio in the repeat runs, not every such curve was filed as active; the % refers to the signal ratio)
Outline: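 Fluorescence from a beta-lactamase FRET substrate (LiveBLAzer B/G, 2 h, room temperature) measured inhibition of R1881-stimulated signaling in GeneBLAzer AR-UAS-bla HEK293 cells exposed to compound for 16 h at 37C.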

[17] = biological target: Androgen receptor (Homo sapiens) (UniProt P10275); assay: qHTS assay to identify small molecule agonists of the androgen receptor (AR) signaling pathway (AID 743036; active = well fitted activation curve with a large enough effect in the signal ratio in the repeat runs, with a control signal flat, not every such curve was filed as active; the % refers to the signal ratio)
Outline: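 Agonist activity was scored by beta-lactamase reporter fluorescence in stably transfected HEK293 cells exposed to compounds for 16 h at 37C and 5% CO2. Substrate loading took 2 h at room temperature.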

[18] = biological target: Androgen receptor (Homo sapiens) (UniProt P10275); assay: qHTS assay to identify small molecule agonists of the androgen receptor (AR) signaling pathway using the MDA cell line (AID 743040; note: nearly all actives have a fitted effect of over 20% in size)
Outline: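 MDA-kb2 breast carcinoma cells stably carrying an MMTV-driven luciferase reporter (AR- and GR-responsive) were seeded and held 5 h at 37C, 0% CO2, then exposed to compounds in DMSO for 16 h. Luminescence was read 30 min after ONE-Glo addition.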

[19] = biological target: Androgen receptor (Homo sapiens) (UniProt P10275); assay: qHTS assay to identify small molecule antagonists of the androgen receptor (AR) signaling pathway using the MDA cell line (AID 743042; note: nearly all actives have a fitted effect of over 55% in size)
Outline: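 MDA-kb2 cells (human breast carcinoma, stably carrying an MMTV-luciferase reporter responsive to AR and GR) were plated at 3,000 cells/well and preincubated 5 hr at 37C, then given compound plus R1881 agonist for 16 h. ONE-Glo luminescence was read.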

Sequence of Estrogen receptor (Homo sapiens) (P03372 whole entry, looked up): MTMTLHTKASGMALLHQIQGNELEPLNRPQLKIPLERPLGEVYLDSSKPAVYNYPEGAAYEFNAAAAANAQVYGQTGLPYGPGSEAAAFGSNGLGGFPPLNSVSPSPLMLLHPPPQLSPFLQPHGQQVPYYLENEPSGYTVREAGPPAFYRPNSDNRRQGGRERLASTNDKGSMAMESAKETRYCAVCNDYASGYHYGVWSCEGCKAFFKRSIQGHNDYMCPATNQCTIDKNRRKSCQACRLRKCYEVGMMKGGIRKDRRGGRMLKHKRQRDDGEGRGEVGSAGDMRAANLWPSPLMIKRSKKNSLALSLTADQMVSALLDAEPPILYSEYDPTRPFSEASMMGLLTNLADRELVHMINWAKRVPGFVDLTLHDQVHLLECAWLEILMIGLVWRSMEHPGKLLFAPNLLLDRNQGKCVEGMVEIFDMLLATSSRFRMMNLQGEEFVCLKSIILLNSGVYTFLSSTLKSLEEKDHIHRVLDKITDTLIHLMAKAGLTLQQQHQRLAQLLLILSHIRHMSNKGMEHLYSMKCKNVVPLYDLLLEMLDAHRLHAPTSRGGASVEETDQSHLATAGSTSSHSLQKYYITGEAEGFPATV
Sequence of Androgen receptor (Homo sapiens) (P10275 whole entry, looked up): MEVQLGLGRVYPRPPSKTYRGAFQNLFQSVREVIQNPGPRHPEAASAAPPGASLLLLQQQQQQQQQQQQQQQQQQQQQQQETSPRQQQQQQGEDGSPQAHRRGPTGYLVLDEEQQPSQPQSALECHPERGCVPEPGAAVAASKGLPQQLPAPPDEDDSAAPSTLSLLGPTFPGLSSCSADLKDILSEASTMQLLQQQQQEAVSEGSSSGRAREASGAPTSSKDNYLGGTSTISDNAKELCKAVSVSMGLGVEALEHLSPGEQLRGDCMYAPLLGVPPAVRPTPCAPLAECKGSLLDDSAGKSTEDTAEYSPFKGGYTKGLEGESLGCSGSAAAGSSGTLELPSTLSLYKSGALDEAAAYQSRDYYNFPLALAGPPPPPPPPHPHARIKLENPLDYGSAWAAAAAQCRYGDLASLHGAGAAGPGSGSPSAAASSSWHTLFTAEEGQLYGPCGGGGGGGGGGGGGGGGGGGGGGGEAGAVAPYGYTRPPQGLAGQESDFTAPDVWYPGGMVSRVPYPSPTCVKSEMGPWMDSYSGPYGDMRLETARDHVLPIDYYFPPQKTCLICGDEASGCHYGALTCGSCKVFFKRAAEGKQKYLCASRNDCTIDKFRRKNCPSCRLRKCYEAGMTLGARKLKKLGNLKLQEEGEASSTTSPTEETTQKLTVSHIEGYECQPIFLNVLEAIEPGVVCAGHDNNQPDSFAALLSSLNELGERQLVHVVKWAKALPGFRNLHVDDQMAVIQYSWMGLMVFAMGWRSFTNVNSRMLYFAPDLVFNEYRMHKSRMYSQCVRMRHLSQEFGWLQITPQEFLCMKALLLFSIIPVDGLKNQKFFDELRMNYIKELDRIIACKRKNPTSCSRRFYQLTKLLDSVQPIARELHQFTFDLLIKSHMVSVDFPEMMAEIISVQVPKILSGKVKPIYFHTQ
Sequence of Aromatase (Homo sapiens) (P11511 whole entry, looked up): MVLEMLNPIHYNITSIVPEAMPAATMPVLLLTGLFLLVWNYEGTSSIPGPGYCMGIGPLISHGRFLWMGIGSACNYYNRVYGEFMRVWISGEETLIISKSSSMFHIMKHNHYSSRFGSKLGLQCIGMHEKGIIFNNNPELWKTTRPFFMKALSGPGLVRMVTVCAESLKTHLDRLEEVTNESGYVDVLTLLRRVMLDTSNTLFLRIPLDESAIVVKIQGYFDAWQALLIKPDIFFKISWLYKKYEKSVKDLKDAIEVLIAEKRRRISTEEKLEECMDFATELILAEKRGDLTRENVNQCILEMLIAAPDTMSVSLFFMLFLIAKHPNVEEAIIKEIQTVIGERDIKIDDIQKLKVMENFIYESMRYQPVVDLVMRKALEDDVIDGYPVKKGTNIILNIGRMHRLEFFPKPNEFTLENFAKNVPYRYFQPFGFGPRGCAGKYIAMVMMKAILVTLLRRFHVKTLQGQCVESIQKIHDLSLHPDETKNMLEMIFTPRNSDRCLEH

Cc1ccccc1N1CCN(CCc2nnc3n2CCCC3)CC1
Potency [1]: inactive
Potency [2]: inactive
Potency [3]: inactive
Potency [4]: inactive
outcome [5]: inactive
Potency [6]: inactive
Potency [7]: inactive
Potency [8]: inactive
outcome [9]: inactive
outcome (Aromatase (Homo sapiens)): inactive

OCCCCCCCl
Potency [1]: inactive
Potency [2]: inactive
Potency [3]: inactive
outcome [5]: inactive
outcome [10]: inactive
Potency [6]: inactive
Potency [11]: inactive
Potency [7]: inactive
Potency [12]: inactive
Potency [8]: inactive
Potency [13]: inactive
outcome [14]: inactive
outcome [9]: inactive
outcome (Aromatase (Homo sapiens)): inactive

CC(=O)c1ccc2c(c1)CCCC2
Potency [1]: inactive
Potency [2]: inactive
Potency [3]: inactive
outcome [5]: inactive
outcome [10]: inactive
Potency [6]: inactive
Potency [11]: inactive
Potency [7]: inactive
Potency [12]: inactive
Potency [8]: inactive
outcome [14]: inactive
outcome [9]: inactive
outcome (Aromatase (Homo sapiens)): inactive

CC(=O)/C=C/c1ccco1
Potency [1]: inactive
Potency [2]: inactive
Potency [3]: inactive
Potency [4]: inactive
outcome [5]: inactive
Potency [6]: inactive
Potency [7]: inactive
Potency [12]: inactive
Potency [8]: inactive
Potency [13]: inactive
Potency [15]: inactive
outcome [14]: inactive
outcome [9]: inactive
outcome (Aromatase (Homo sapiens)): inactive

CC1CCC(C(C)(C)S)C(=O)C1 (stereo not given)
Potency [1]: inactive
Potency [2]: inactive
Potency [3]: inactive
outcome [5]: inactive
outcome [10]: inactive
Potency [6]: inactive
Potency [11]: inactive
Potency [7]: inactive
Potency [12]: inactive
Potency [8]: inactive
Potency [13]: inactive
Potency [15]: inactive
outcome [14]: inactive
outcome [9]: inactive
outcome (Aromatase (Homo sapiens)): inactive

NS(=O)(=O)c1cc2c(cc1Cl)NC(CC1CCCC1)NS2(=O)=O (stereo not given)
Potency [1]: inactive
Potency [2]: inactive
Potency [3]: inactive
Potency [4]: inactive
outcome [5]: inactive
Potency [6]: inactive
Potency [11]: inactive
Potency [7]: inactive
Potency [8]: inactive
outcome [9]: inactive
outcome (Aromatase (Homo sapiens)): inactive

COc1ccc(OC)c(NC(=O)CC(C)=O)c1
Potency [1]: inactive
Potency [2]: inactive
Potency [4]: inactive
outcome [5]: inactive
Potency [6]: inactive
Potency [11]: inactive
Potency [7]: inactive
Potency [8]: inactive
outcome [9]: inactive

CC1=CC[C@H](CC=O)C1(C)C
Potency [1]: inactive
Potency [2]: inactive
Potency [4]: inactive
outcome [5]: inactive
outcome [10]: inactive
Potency [6]: inactive
Potency [7]: inactive
Potency [12]: inactive
Potency [8]: inactive
Potency [13]: inactive
Potency [15]: inactive
outcome [14]: inactive
outcome [9]: inactive
outcome (Aromatase (Homo sapiens)): inactive

NC(=O)NC(=O)Cc1ccccc1
Potency [1]: inactive
Potency [2]: inactive
Potency [3]: inactive
outcome [10]: inactive
Potency [6]: inactive
Potency [11]: inactive
Potency [7]: inactive
Potency [12]: inactive
Potency [8]: inactive
Potency [13]: inactive
Potency [15]: 33.5 µM (active)
outcome [14]: inactive
outcome [9]: inactive
outcome (Aromatase (Homo sapiens)): inactive

CCCCOC(=O)C(=O)OCCCC
Potency [1]: inactive
Potency [2]: inactive
Potency [3]: inactive
outcome [5]: inactive
Potency [6]: inactive
Potency [11]: inactive
Potency [7]: inactive
outcome [9]: inactive
outcome (Aromatase (Homo sapiens)): inactive

CCC(C)(C)C1CCC(=O)CC1
Potency [1]: inactive
Potency [2]: inactive
Potency [4]: inactive
outcome [5]: inactive
Potency [16]: inactive
outcome [17]: inactive
outcome [18]: inactive
outcome [10]: inactive
outcome [19]: inactive
Potency [6]: inactive
Potency [7]: inactive
Potency [12]: inactive
Potency [8]: inactive
Potency [13]: inactive
outcome [14]: inactive
outcome [9]: inactive
outcome (Aromatase (Homo sapiens)): inactive
